Experimental data: PubChem BioAssay (NCATS)
Where “and” joins values, the source holds several entries; their conditions need not be identical. Equal entries are not always repeated. Records with an inconclusive call do not appear. Calls of active or inactive are those of the source. Calls come from the whole dose curve; as a rule, active = well fitted curve in the direction sought with a large enough effect; inconclusive = small, poorly fitted or top-dose-only effect, or another doubt; inactive = no such curve, though single readings can be large; an effect the other way counts as inactive or inconclusive.

What was measured:
HaCat [1] = experiment: Cytotoxic Profiling of Annotated Libraries Using Quantitative High-Throughput Screening (AID 1296008); details: Five cell lines viability, CellTiter-Glo ATP luminescence, 48-72 h; max response: stronger effect = lower value; note: nearly all actives have a fitted effect of over 60% in size
Procedure, shortened: (§1)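 Cytotoxicity was measured as CellTiter-Glo ATP luminescence, read after 10 min at room temperature. Compound treatment of the cells lasted 48 or 72 hr at 37 degrees Celsius in a qHTS format.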

KB-3-1 = experiment: as above; details: Five cell lines viability, CellTiter-Glo ATP luminescence, 48-72 h; max response: stronger effect = lower value
Procedure, shortened: as §1

NIH3T3 [2] = experiment: as above; details: Five cell lines viability, CellTiter-Glo ATP luminescence, 48-72 h; max response: stronger effect = lower value
Procedure, shortened: as §1

HACAT [3] = experiment: qHTS assay to identify novel small-molecules to repurpose for Merkel cell carcinoma treatment (AID 1296009); details: MCC and control cell lines, CellTiter-Glo viability, 72 h; at 44.8 µM (top of the series) unless noted; note: nearly all actives have a fitted effect of over 60% in size
Procedure, shortened: (§2)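 72 hr, 37 degree celsius; NPC 8-pt / MIPE 11-pt dose response; compound pinned in DMSO; CellTiter-Glo, 10 min RT, luminescence; normalized to no-cell and DMSO controls.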

MCC-13 = experiment: as above; details: MCC and control cell lines, CellTiter-Glo viability, 72 h; series mostly up to 46 µM
Procedure, shortened: as §2

MCC-26 = experiment: as above; details: MCC and control cell lines, CellTiter-Glo viability, 72 h; series mostly up to 46 µM
Procedure, shortened: as §2

MKL-1 = experiment: as above; details: MCC and control cell lines, CellTiter-Glo viability, 72 h; series mostly up to 46 µM
Procedure, shortened: as §2

MKL-2 = experiment: as above; details: MCC and control cell lines, CellTiter-Glo viability, 72 h; series mostly up to 46 µM
Procedure, shortened: as §2

UISO = experiment: as above; details: MCC and control cell lines, CellTiter-Glo viability, 72 h; series mostly up to 46 µM
Procedure, shortened: as §2

WaGa = experiment: as above; details: MCC and control cell lines, CellTiter-Glo viability, 72 h; series mostly up to 46 µM
Procedure, shortened: as §2

C33A = experiment: Primary qHTS to identify gynecologic anti-cancer compounds using libraries of approved drugs and bioactive compounds (AID 1345084); details: Gynecologic cancer cell panel viability, ATPlite luminescence, 48 h; series mostly up to 57.5 µM; note: nearly all actives have a fitted effect of over 55% in size
Procedure, shortened: (§3)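 Five-point cytotoxicity, 48 h drug exposure at 37 C, 5% CO2, on cells seeded 16 h beforehand. ATP content read by ATPlite luminescence.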

CAOV3 = experiment: as above; details: Gynecologic cancer cell panel viability, ATPlite luminescence, 48 h; series mostly up to 57.5 µM
Procedure, shortened: as §3

CASKI = experiment: as above; details: Gynecologic cancer cell panel viability, ATPlite luminescence, 48 h; series mostly up to 57.5 µM
Procedure, shortened: as §3

Es-2 = experiment: as above; details: Gynecologic cancer cell panel viability, ATPlite luminescence, 48 h; series mostly up to 57.5 µM
Procedure, shortened: as §3

HeLa = experiment: as above; details: Gynecologic cancer cell panel viability, ATPlite luminescence, 48 h; series mostly up to 57.5 µM
Procedure, shortened: as §3

Hek293T [4] = experiment: as above; details: Gynecologic cancer cell panel viability, ATPlite luminescence, 48 h, control line for the selectivity index; series mostly up to 57.5 µM
Procedure, shortened: as §3

JEG-3 = experiment: as above; details: Gynecologic cancer cell panel viability, ATPlite luminescence, 48 h; series mostly up to 57.5 µM
Procedure, shortened: as §3

OV90 = experiment: as above; details: Gynecologic cancer cell panel viability, ATPlite luminescence, 48 h; series mostly up to 57.5 µM
Procedure, shortened: as §3

HEK293T [5] = experiment: qHTS assay to identify novel small-molecules to repurpose for Merkel cell carcinoma treatment (AID 1296009); details: MCC and control cell lines, CellTiter-Glo viability, 72 h; at 44.8 µM (top of the series) unless noted; note: nearly all actives have a fitted effect of over 60% in size
Procedure, shortened: as §2

NIH3T3 [6] = experiment: as above; details: MCC and control cell lines, CellTiter-Glo viability, 72 h; at 44.8 µM (top of the series) unless noted
Procedure, shortened: as §2
% is set by controls: 0 for no effect and ±100 for the full control effect.

CC(=O)[C@H]1CC[C@H]2[C@@H]3C=CC4=CC(=O)CC[C@@]4(C)[C@@H]3CC[C@]12C
inactive: max response (HaCat [1]) -26.7% | outcome (HaCat [1]) | max response (KB-3-1) -2.29% | max response (NIH3T3 [2]) -20.6% and 1.55% | outcome (HACAT [3]) | Potency (MCC-13) | Potency (MCC-26) | Potency (MKL-1) | Potency (MKL-2) | Potency (UISO) | Potency (WaGa) | Potency (C33A) | Potency (CAOV3) | Potency (CASKI) | Potency (Es-2) | Potency (HeLa) | Potency (Hek293T [4]) | Potency (JEG-3) | Potency (OV90)

CC(=O)N[C@@H](CCC(N)=O)C(=O)O
inactive: outcome (HaCat [1]) | max response (KB-3-1) -6.88% | max response (NIH3T3 [2]) -1.83% | outcome (HACAT [3]) | outcome (HEK293T [5]) | Potency (MCC-13) | Potency (MCC-26) | Potency (MKL-1) | Potency (MKL-2) | Potency (UISO) | Potency (WaGa) | Potency (C33A) | Potency (CAOV3) | Potency (CASKI) | Potency (Es-2) | Potency (HeLa) | Potency (Hek293T [4]) | Potency (JEG-3) | Potency (OV90)

CC(C(=O)O)c1ccc(/C=C2\CCCCC2=O)cc1 (centres undefined)
inactive: outcome (HaCat [1]) | outcome (KB-3-1) | max response (NIH3T3 [2]) 3.05% | outcome (HACAT [3]) | Potency (MCC-13) | Potency (MCC-26) | Potency (MKL-1) | Potency (MKL-2) | Potency (UISO) | Potency (WaGa) | Potency (C33A) | Potency (CAOV3) | Potency (CASKI) | Potency (Es-2) | Potency (HeLa) | Potency (Hek293T [4]) | Potency (JEG-3) | Potency (OV90)

O=C(OCC(COC(=O)c1cccnc1)(COC(=O)c1cccnc1)COC(=O)c1cccnc1)c1cccnc1
inactive: outcome (HaCat [1]) | max response (KB-3-1) -20.2% | outcome (NIH3T3 [2]) | outcome (HACAT [3]) | Potency (MCC-13) | Potency (MCC-26) | Potency (MKL-1) | Potency (MKL-2) | outcome (NIH3T3 [6]) | Potency (UISO) | Potency (WaGa) | Potency (C33A) | Potency (CAOV3) | Potency (CASKI) | Potency (Es-2) | Potency (HeLa) | Potency (Hek293T [4]) | Potency (JEG-3) | Potency (OV90)

C[N+]1(C)CCC(OC(=O)C(O)(c2ccccc2)C2CCCC2)C1 (centres undefined)
inactive: outcome (HaCat [1]) | max response (KB-3-1) -6.32% and -2.46% | max response (NIH3T3 [2]) -0.313% | outcome (HACAT [3]) | Potency (MCC-13) | Potency (MCC-26) | Potency (MKL-1) | Potency (MKL-2) | Potency (UISO) | Potency (WaGa) | Potency (C33A) | Potency (CAOV3) | Potency (CASKI) | Potency (Es-2) | Potency (HeLa) | Potency (Hek293T [4]) | Potency (JEG-3) | Potency (OV90)

CC(C)=CCC/C(C)=C/CC/C(C)=C/CCC(=O)OC/C=C(\C)CCC=C(C)C
inactive: outcome (HaCat [1]) | max response (KB-3-1) -12.9% | outcome (NIH3T3 [2]) | outcome (HACAT [3]) | Potency (MCC-13) | Potency (MCC-26) | Potency (MKL-1) | Potency (MKL-2) | outcome (NIH3T3 [6]) | Potency (UISO) | Potency (WaGa) | Potency (C33A) | Potency (CAOV3) | Potency (CASKI) | Potency (Es-2) | Potency (HeLa) | Potency (Hek293T [4]) | Potency (JEG-3) | Potency (OV90)

CCCCCOc1ccc(C2SC(=O)NC2=O)cc1OCC (centres undefined)
inactive: outcome (HaCat [1]) | outcome (KB-3-1) | outcome (NIH3T3 [2]) | outcome (HACAT [3]) | Potency (MCC-13) | Potency (MCC-26) | Potency (MKL-1) | Potency (MKL-2) | outcome (NIH3T3 [6]) | Potency (UISO) | Potency (WaGa) | Potency (C33A) | Potency (CAOV3) | Potency (CASKI) | Potency (Es-2) | Potency (HeLa) | Potency (Hek293T [4]) | Potency (JEG-3) | Potency (OV90)

Cc1ccc(O)cc1
inactive: outcome (HaCat [1]) | max response (KB-3-1) -1.63% and -10.4% | max response (NIH3T3 [2]) 0.99% | outcome (HACAT [3]) | Potency (MCC-13) | Potency (MCC-26) | Potency (MKL-1) | Potency (MKL-2) | Potency (UISO) | Potency (WaGa) | Potency (C33A) | Potency (CAOV3) | Potency (CASKI) | Potency (Es-2) | Potency (HeLa) | Potency (Hek293T [4]) | Potency (JEG-3) | Potency (OV90)

C=CCOc1cc(Cl)ccc1C(=O)NCCN(CC)CC
inactive: outcome (HaCat [1]) | max response (KB-3-1) 6.3% | max response (NIH3T3 [2]) 1.31% | outcome (HACAT [3]) | Potency (MCC-13) | Potency (MCC-26) | Potency (MKL-1) | Potency (MKL-2) | Potency (UISO) | Potency (WaGa) | Potency (C33A) | Potency (CAOV3) | Potency (CASKI) | Potency (Es-2) | Potency (HeLa) | Potency (Hek293T [4]) | Potency (JEG-3)

Cc1nc([N+](=O)[O-])cn1-c1ccc([N+](=O)[O-])cc1
inactive: outcome (HaCat [1]) | max response (KB-3-1) 5.55% | outcome (NIH3T3 [2]) | outcome (HACAT [3]) | Potency (MCC-13) | Potency (MCC-26) | Potency (MKL-1) | Potency (MKL-2) | outcome (NIH3T3 [6]) | Potency (UISO) | Potency (WaGa) | Potency (C33A) | Potency (CASKI) | Potency (Es-2) | Potency (HeLa) | Potency (Hek293T [4]) | Potency (JEG-3) | Potency (OV90)

CCOc1ccc(NS(=O)(=O)c2ccc(N)cc2)nn1
inactive: max response (HaCat [1]) 1.89% | max response (KB-3-1) -7.66% | max response (NIH3T3 [2]) 3.16% | outcome (HEK293T [5]) | Potency (MCC-13) | Potency (MCC-26) | Potency (MKL-1) | Potency (MKL-2) | Potency (UISO) | Potency (WaGa) | Potency (C33A) | Potency (CAOV3) | Potency (CASKI) | Potency (Es-2) | Potency (HeLa) | Potency (Hek293T [4]) | Potency (JEG-3) | Potency (OV90)

COc1cc(C(=O)OC(COCCC(C)C)CN2CCOCC2)cc(OC)c1OC (centres undefined)
inactive: max response (HaCat [1]) -1.64% | outcome (KB-3-1) | max response (NIH3T3 [2]) 3.87% | outcome (HEK293T [5]) | Potency (MCC-13) | Potency (MCC-26) | Potency (MKL-1) | Potency (MKL-2) | Potency (UISO) | Potency (WaGa) | Potency (C33A) | Potency (CASKI) | Potency (Es-2) | Potency (HeLa) | Potency (Hek293T [4]) | Potency (JEG-3) | Potency (OV90)

O=C(Oc1ccccc1)c1cccc(C(=O)Oc2ccccc2)c1
inactive: outcome (HaCat [1]) | max response (KB-3-1) -6.63% | max response (NIH3T3 [2]) -5.12% | outcome (HACAT [3]) inactive [at 92 µM] | Potency (MCC-13) | Potency (MCC-26) | Potency (MKL-1) | Potency (MKL-2) | Potency (UISO) | Potency (WaGa) | Potency (C33A) | Potency (CAOV3) | Potency (CASKI) | Potency (Es-2) | Potency (HeLa) | Potency (JEG-3) | Potency (OV90)

C[C@@]12CCC[C@H]1[C@@H]1CC[C@H]3C[C@@H](O)CC[C@]3(C)[C@H]1CC2
inactive: max response (HaCat [1]) 2.53% | max response (KB-3-1) -1.74% | max response (NIH3T3 [2]) 0.76% | outcome (HEK293T [5]) | Potency (MCC-13) | Potency (MCC-26) | Potency (MKL-1) | Potency (MKL-2) | Potency (UISO) | Potency (WaGa) | Potency (C33A) | Potency (CAOV3) | Potency (CASKI) | Potency (Es-2) | Potency (HeLa) | Potency (Hek293T [4]) | Potency (JEG-3) | Potency (OV90)
